Data: PubChem BioAssay
Active and inactive are the calls of the source. Unless noted, the rule behind the calls is not given here.

What was measured:
[1] = tested on: Wnt5a (protein binding on small-molecule microarray); assay: small molecules binding Wnt5a protein – biophysical, small-molecule microarray, 635/667 nm fluorescence, primary screen (AID 1142); details: 635 nm fluorescence, higher = more signal;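 note: fluorescence read at 667 nm with signal to noise per printed feature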
[2] = ATP-based viability of Huh7 replicon cells – cell-based, CellTiter-Glo luminescence, basal, 48 h, cytotoxicity control for HCV replication inhibitor project, primary screen (AID 1143); details: higher = more signal, called active from +8 up or from −8 down;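 note: Huh7 hepatoma cells carrying a hepatitis C replication reporter with no stimulus; test concentration not given here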
[3] = Pseudomonas biofilm growth suppression – PAO1 strain, BacTiter-Glo luminescence, LB-PBS, primary screen (AID 1144); details: P. aeruginosa PAO1 biofilm, 12 h, higher = more signal
[4] = basal CRE-LacZ reporter activity in PC12 – cell-based, unstimulated, primary screen (AID 1145); details: no forskolin, luminescence, 4.5 h, higher = more signal, called active from +8 up or from −8 down
[5] = forskolin-driven CRE-LacZ activity in PC12 – cell-based, CRE-LacZ reporter, forskolin-stimulated, primary screen (AID 1146); details: luminescence, 4.5 h, higher = more signal, called active from +8 up or from −8 down;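 note: PC12 cells with 6xCRE LacZ reporter stimulated by forskolin 10 µM; beta-galactosidase reporter signal reflecting CREB driven transcription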
[6] = target: Streptavidin (Streptomyces avidinii) (UniProt P22629); assay: compounds binding control protein streptavidin – biophysical, small-molecule microarray, 635/667 nm fluorescence, artefact control for SMM compound annotation, primary screen (AID 1147); details: higher = more signal;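 note: signal reflects streptavidin binding to arrayed compounds as a control protein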
[7] = probe aInhba binding on compound microarray – biochemical, small-molecule microarray, 635/667 nm fluorescence, primary screen (AID 1148); details: higher = more signal;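 note: score merges 667nm spot fluorescence with signal-to-noise for antibody binding to printed compounds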
Torsin-1A (Homo sapiens) [8] = target: Torsin-1A (Homo sapiens) (UniProt O14656); assay: TOR1A wild-type binding on microarray – cell lysate, small-molecule microarray, lysate, 635/667 nm, primary screen (AID 1149); details: COS7 hTOR1A-WT lysate, 635 nm fluorescence, higher = more signal
Torsin-1A (Homo sapiens) [9] = target: Torsin-1A (Homo sapiens) (UniProt O14656); assay: torsin A mutant lysate binding on microarrays – cell lysate, small-molecule microarray, COS7 lysate, 635/667 nm fluorescence, primary screen (AID 1150); details: COS7 hTOR1A mutant lysate, 635 nm fluorescence, higher = more signal;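 note: score pools 667 nm emission and signal to noise measuring lysate protein binding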
[10] = tested on: Sonic hedgehog protein (Shh); assay: Sonic hedgehog microarray binding compounds – biochemical, small-molecule microarray, 635/667 nm fluorescence, primary screen (AID 1151); details: 635 nm fluorescence, higher = more signal;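 note: Shh protein binding to compounds spotted on small-molecule microarray slides; score combines spot fluorescence intensity with signal-to-noise across triplicate slides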
[11] = optical density shifts of acrAB sulA E. coli – strain DRC41, OD650, 48 h, E. coli filamentation inducer project, primary screen (AID 1152); details: higher = more signal, called active from +8 up or from −8 down;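 note: E. coli MC1000 strain DRC41 lacking acrAB efflux pump and sulA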
[12] = probe aLefty1 binding on compound microarray – biochemical, small-molecule microarray, 635/667 nm fluorescence, primary screen (AID 1153); details: higher = more signal;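 note: score merges spot fluorescence with signal-to-noise ratio from the scanned slide images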
[13] = plasmodial surface anion channel blockers, osmotic lysis – cell-based, P. falciparum Indochina, OD700, 1 h, primary screen (AID 1154); details: P. falciparum Indochina infected RBC osmotic lysis, higher = more signal, called active from +8 up or from −8 down
[14] = plasmodial surface anion channel blockers, osmotic lysis – cell-based, P. falciparum Indochina, OD700, 2 h, primary screen (AID 1155);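 note: lysis reports solute entry through the parasite surface anion channel PSAC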; details: P. falciparum Indochina infected erythrocytes, higher = more signal, called active from +8 up or from −8 down
[15] = changes in parasitized red cell lysis, either direction – P. falciparum Indochina, OD700, 3 h, PSAC antagonist project, primary screen (AID 1156); details: P. falciparum-infected erythrocytes, osmotic lysis, higher = more signal, called active from +8 up or from −8 down
[16] = plasmodial surface anion channel blockers, osmotic lysis – cell-based, P. falciparum Indochina, OD700, 18 h, primary screen (AID 1157); details: P. falciparum Indochina infected erythrocytes, osmotic lysis OD700, 18 h; higher = more signal, called active from +8 up or from −8 down
[17] = S6 kinase pathway phospho-S6 level changes – cell-based, A549, cytoblot, luminescence, serum-stimulated, primary screen (AID 1158); details: 5 h, higher = more signal;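 note: serum-stimulated A549 lung adenocarcinoma cells; signal is phosphorylated S6 detected by cytoblot immunostaining with HRP secondary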
[18] = target: NADPH oxidase 2 (Homo sapiens) (UniProt P04839); assay: compounds shifting NOX2 Amplex Red fluorescence – cell-based, HEK293-NOX2, PMA-stimulated, NOX inhibitor project, primary screen (AID 1159); details: 45 min, higher = more signal, called active from +8 up or from −8 down; note: test concentration not given here
[19] = target: NADPH oxidase 4 (Homo sapiens) (UniProt Q9NPH5); assay: compounds shifting NOX4 Amplex Red fluorescence – cell-based, HEK293-NOX4, tetracycline-induced, NOX inhibitor project, primary screen (AID 1160); details: HEK293-NOX4, Amplex Red H2O2 fluorescence, 45 min; higher = more signal, called active from +8 up or from −8 down
[20] = target: NADPH oxidase 5 (Homo sapiens) (UniProt Q96PH1); assay: compounds shifting NOX5 Amplex Red fluorescence – cell-based, HEK293-NOX5, NOX inhibitor project, primary screen (AID 1161); details: HEK293-NOX5, ionomycin, 45 min, higher = more signal
Chain of NADPH oxidase 5 (Homo sapiens) (Q96PH1 whole entry, looked up): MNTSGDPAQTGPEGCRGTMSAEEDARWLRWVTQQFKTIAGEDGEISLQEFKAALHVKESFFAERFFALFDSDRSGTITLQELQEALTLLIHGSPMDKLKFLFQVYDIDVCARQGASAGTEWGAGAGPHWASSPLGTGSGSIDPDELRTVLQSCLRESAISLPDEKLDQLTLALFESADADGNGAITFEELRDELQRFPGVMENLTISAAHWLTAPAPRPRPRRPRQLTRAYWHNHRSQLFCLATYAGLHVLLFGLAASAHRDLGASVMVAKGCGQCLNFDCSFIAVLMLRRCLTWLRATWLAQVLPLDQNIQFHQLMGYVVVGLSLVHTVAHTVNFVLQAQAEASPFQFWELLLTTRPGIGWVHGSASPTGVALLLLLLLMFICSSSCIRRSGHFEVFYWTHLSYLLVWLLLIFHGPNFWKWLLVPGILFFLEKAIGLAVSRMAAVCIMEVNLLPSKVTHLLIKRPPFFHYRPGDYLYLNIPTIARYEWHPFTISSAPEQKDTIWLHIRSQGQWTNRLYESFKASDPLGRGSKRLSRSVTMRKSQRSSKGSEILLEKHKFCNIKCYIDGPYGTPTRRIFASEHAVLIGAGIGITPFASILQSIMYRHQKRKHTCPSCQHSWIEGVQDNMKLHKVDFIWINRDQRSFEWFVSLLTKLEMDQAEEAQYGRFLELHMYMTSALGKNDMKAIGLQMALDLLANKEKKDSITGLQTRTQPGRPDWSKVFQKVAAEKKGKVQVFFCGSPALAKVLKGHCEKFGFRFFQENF

Chain of Torsin-1A (Homo sapiens) (O14656 whole entry, looked up): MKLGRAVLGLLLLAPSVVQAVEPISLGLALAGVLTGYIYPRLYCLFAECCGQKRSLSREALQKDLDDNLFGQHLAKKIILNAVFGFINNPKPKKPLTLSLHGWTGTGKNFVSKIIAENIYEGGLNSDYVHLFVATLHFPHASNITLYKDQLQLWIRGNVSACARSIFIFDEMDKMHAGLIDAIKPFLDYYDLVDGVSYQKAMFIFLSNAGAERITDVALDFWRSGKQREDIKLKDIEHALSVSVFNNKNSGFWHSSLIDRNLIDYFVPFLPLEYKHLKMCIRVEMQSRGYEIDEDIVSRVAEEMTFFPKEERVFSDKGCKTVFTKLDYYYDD
Chain of NADPH oxidase 4 (Homo sapiens) (Q9NPH5 whole entry, looked up): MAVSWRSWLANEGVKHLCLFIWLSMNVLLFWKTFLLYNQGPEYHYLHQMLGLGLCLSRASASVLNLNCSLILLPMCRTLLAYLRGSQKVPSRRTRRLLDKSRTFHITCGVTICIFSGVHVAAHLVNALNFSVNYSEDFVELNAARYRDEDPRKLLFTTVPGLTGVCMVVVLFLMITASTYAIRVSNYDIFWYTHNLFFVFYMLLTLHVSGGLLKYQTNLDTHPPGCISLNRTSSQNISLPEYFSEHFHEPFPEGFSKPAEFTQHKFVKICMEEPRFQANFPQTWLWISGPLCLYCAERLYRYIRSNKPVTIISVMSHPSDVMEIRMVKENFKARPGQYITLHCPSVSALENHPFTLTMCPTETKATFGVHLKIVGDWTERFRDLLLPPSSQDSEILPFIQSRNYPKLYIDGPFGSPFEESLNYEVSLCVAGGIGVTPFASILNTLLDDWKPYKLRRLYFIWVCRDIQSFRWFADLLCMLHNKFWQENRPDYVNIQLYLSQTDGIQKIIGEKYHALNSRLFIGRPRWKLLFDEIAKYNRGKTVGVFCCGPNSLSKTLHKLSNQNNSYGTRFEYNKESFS
Chain of NADPH oxidase 2 (Homo sapiens) (P04839 whole entry, looked up): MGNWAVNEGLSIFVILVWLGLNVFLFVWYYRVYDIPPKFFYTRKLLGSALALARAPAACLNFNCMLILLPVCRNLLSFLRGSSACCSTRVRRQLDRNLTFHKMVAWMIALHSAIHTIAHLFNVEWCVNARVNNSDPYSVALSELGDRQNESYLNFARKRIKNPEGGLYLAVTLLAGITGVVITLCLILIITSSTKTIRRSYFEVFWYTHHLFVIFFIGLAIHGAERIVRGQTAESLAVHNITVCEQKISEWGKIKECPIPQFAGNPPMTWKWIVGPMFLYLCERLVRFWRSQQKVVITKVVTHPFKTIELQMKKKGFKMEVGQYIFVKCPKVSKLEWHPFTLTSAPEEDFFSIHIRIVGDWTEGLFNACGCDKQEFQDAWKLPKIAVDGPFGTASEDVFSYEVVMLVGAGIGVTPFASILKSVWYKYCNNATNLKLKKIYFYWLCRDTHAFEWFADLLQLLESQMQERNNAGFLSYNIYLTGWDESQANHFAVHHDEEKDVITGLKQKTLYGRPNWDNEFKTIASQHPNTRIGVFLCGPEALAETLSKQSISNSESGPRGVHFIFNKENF
Chain of Streptavidin (Streptomyces avidinii) (P22629 whole entry, looked up): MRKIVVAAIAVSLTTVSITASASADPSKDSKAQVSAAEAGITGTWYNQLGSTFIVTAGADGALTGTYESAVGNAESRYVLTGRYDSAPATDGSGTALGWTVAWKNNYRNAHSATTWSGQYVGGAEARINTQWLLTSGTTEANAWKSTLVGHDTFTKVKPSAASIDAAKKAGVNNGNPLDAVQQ

Row | SMILES | composite z-score [1] | z-score [2] | z-score [3] | z-score [4] | z-score [5] | composite z-score [6] | composite z-score [7] | composite z-score (Torsin-1A (Homo sapiens) [8]) | composite z-score (Torsin-1A (Homo sapiens) [9]) | composite z-score [10] | z-score [11] | composite z-score [12] | z-score [13] | z-score [14] | z-score [15] | z-score [16] | z-score [17] | z-score [18] | z-score [19] | z-score [20]
1 | COC(=O)Cn1c(C(=O)N2CCCC2)cc2c1C[C@H]1CN(C(=O)c3ccccc3)[C@@](Cc3ccc(F)cc3)(C(=O)OC)[C@@H]21 | -0.164 | -1.83 (inactive) | -0.288 (inactive) | -0.182 (inactive) | 0.105 (inactive) | 1.59 | -0.123 | 0.895 | -0.137 | -0.271 | -0.246 (inactive) | -0.041 | 1.32 (inactive) | -0.428 (inactive) | -0.865 (inactive) | -1.71 (inactive) | 3.59 | 0.215 (inactive) | 1.31 (inactive) | -1.46
2 | CCCC[C@@H]1C[C@H]1[C@@H](NC(=O)c1cccnc1)c1ccc(-c2ccccc2)cc1 | -0.995 | -2.72 (inactive) | -0.327 (inactive) | -0.372 (inactive) | 0.162 (inactive) | -1.02 | -0.251 | -2.78 | -1.29 | -0.822 | -2.22 (inactive) | -0.105 | 3.12 (inactive) | 0.818 (inactive) | 0.219 (inactive) | 0.445 (inactive) | -0.0675 | -1.01 (inactive) | -1.52 (inactive) | 0.353
3 | CC(C)CN1C(=O)[C@@]2(c3ccc([N+](=O)[O-])cc3)CC(=O)N(CC34CC5CC(CC(C5)C3)C4)[C@@H]2c2ccc(CO)cc21 | -0.765 | -4.16 (inactive) | -1.58 (inactive) | -0.348 (inactive) | 0.134 (inactive) | -0.877 | -0.128 | -1.22 | -1.08 | -1.51 | 0.193 (inactive) | 0.129 | 1.17 (inactive) | -0.377 (inactive) | 0.0846 (inactive) | -1.17 (inactive) | 2.01 | -0.187 (inactive) | -0.981 (inactive) | -0.986
4 | C[C@H]1ON(c2ccc(C(=O)OC(C)(C)C)cc2)[C@@H](c2ccc(O)cc2)[C@@H]1C(=O)N1C(=O)OC[C@@H]1c1ccccc1 | 0.382 | -2.3 (inactive) | -0.0446 (inactive) | 0.846 (inactive) | 0.0621 (inactive) | 0.179 | -0.114 | -0.0484 | 0.39 | 1.97 | -0.569 (inactive) | -0.0023 | 3.71 (inactive) | 0.622 (inactive) | 0.166 (inactive) | 0.428 (inactive) | 0.433 | -0.414 (inactive) | -0.254 (inactive) | 0.718
5 | CN1C(=O)C2C=CC(C(O)Cc3ccccc3)N(N(c3ccccc3)c3ccccc3)C2C1=O (stereo not given) | 0.0159 | 0.443 (inactive) | -0.597 (inactive) | 0.264 (inactive) | 0.6 (inactive) | 2.18 | 0.191 | 0.0867 | 0.25 | -0.572 | -1.29 (inactive) | 0.137 | 1.15 (inactive) | 1.09 (inactive) | 0.449 (inactive) | 0.679 (inactive) | -1.07 | -0.0622 (inactive) | -0.198 (inactive) | 0.158
6 | C#CCNC(=O)[C@H](Cc1ccccc1)NC(=O)[C@@H](N=[N+]=[N-])C(C)C | 0.0696 | -0.0943 (inactive) | 0.0632 (inactive) | 0.0918 (inactive) | -0.462 (inactive) | -0.0247 | -0.025 | 0.0696 | 0.892 | 0.539 | 0.367 (inactive) | -0.145 | 0.0059 (inactive) | 0.705 (inactive) | 0.0901 (inactive) | 0.405 (inactive) | -0.52 | 0.291 (inactive) | -0.18 (inactive) | 0.323
7 | C=CCOC(=O)[C@H]1[C@@H]2C(=O)O[C@@H](c3ccccc3)[C@@H](c3ccccc3)N2[C@@H](c2ccc(OCCOC(=O)[C@H]3C[C@H]4C(=O)N[C@@H](Cc5ccccc5)C(=O)N4[C@H]3c3cccc(OCCO)c3)cc2)[C@]12C(=O)Nc1ccc(I)cc12 | 0.971 | -0.441 (inactive) | -0.283 (inactive) | 0.688 (inactive) | 0.144 (inactive) | 0.309 | -0.0112 | 0.703 | 0.815 | 2.16 | -0.386 (inactive) | 1.29 | 0.977 (inactive) | 0.856 (inactive) | -0.874 (inactive) | 0.84 (inactive) | -0.28 | 2.07 (inactive) | 1.35 (inactive) | 1.52
8 | O=C1O[C@@H](c2ccccc2)[C@@H](c2ccccc2)N2[C@@H](c3ccc(O)cc3)[C@]3(C(=O)Nc4ccc(C#CCCO)cc43)[C@@H](C(=O)Nc3nc4ccccc4s3)[C@H]12 | 0.106 | -0.486 (inactive) | 0.422 (inactive) | -0.195 (inactive) | 1.93 (inactive) | 0.103 | 0.0471 | -0.363 | 0.897 | 0.756 | 0.341 (inactive) | 0.139 | 1.35 (inactive) | 1.19 (inactive) | -0.743 (inactive) | 1.63 (inactive) | -0.435 | 1.1 (inactive) | 0.604 (inactive) | -0.073
